Measured values published in PubChem BioAssay (Tox21).
Results filed as inconclusive are left out. Unmarked numbers belong to inactive results. Activity calls are given as the source filed them. The call rests on the fitted dose curve; in most records, active means well fitted cell-killing curve with a large enough effect in the repeat runs; inconclusive means weak or mixed curves; inactive means flat fitted curve, though single readings scatter.

Assay: qHTS RealTime-Glo MT Cell Viability Assay in HepG2 cells - 16 hour (AID 1224885); further: nearly all actives have a fitted effect of over 50% in size
Details: RealTime-Glo luminescence; series mostly up to 76.8 µM; activity change, negative = cytotoxic: at the top concentration
Summary of the method: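 Tox21 10K library screened in qHTS format on HepG2 cells carrying RealTime-Glo reagents. Compounds were added after a 5 h preincubation, and the luminescent signal from continuous culture was measured repeatedly during 40 h treatment.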
On the % scale 0 is the no-effect control and ±100 the full control effect; potency means the concentration at half of the fitted maximal effect.

Compound | Potency | activity change, negative = cytotoxic
CCN(CC)C(=S)[S-].CCN(CC)C(=S)[S-].[Zn+2] | 13.7 µM (active) | –
N#CC(Cl)Cl | – | -13.6%
CN(C)C(=S)[S-].CN(C)C(=S)[S-].[Cu+2] | 3.77 µM (active) | –
c1cc[c]([Sb]([c]2ccccc2)[c]2ccccc2)cc1 | – | 0.886%
Clc1ccc(COC(Cn2ccnc2)c2ccc(Cl)cc2Cl)cc1 (stereo not drawn) | 43.5 µM (active) | –
Cc1cc(C)c(C2=C(OC(=O)CC(C)(C)C)C3(CCCC3)OC2=O)c(C)c1 | – | -0.0498%
CC(=O)[O-].CC(=O)[O-].[Hg+2] | 2.45 µM (active) | –
NC(=O)CCl | – | -0.5%
CCC(C)c1cc(C(C)(C)C)cc(-n2nc3ccccc3n2)c1O (stereo not drawn) | – | 1.65% [at 35.3 µM]
CCOc1cc(C(C)(C)C)ccc1C1COC(c2c(F)cccc2F)=N1 (stereo not drawn) | – | -16.3% [at 35.3 µM]
NC(=O)c1ccc(N)nc1 | – | 0.557%
Cc1cc(SCc2sc(-c3ccc(C(F)(F)F)c(F)c3)nc2C)ccc1OCC(=O)O | – | -16.8%
COc1ccc(OC)c(CC(C)N)c1 (stereo not drawn) | – | -1.69%
Cc1cc(C(F)(C(F)(F)F)C(F)(F)F)ccc1NC(=O)c1cccc(I)c1C(=O)NC(C)(C)CS(C)(=O)=O | – | -8.59% [at 35.3 µM]
[Cd+2].[Cl-].[Cl-] | – | -13.8%
CCOP(=S)(OCC)SCCS(=O)(=O)CC | – | -11.3%
CC(C)(COCC1CO1)COCC1CO1 (stereo not drawn) | – | -6.65%
C=COCCCl | – | -1.45%
Cc1ccc(C(=O)Cl)cc1 | – | 3.92%
CCCCCCCCCBr | – | -9.05%
CC(=O)Nc1ccc2c(c1)Cc1ccccc1-2 | – | -3.36%
CC(C)N1C(=O)N(c2ccccc2)CSC1=NC(C)(C)C | – | -16.5%
C=CC(=O)OCC(COC(=O)C=C)(COC(=O)C=C)COC(=O)C=C | 4.9 µM (active) | –
